# Compound activity: PubChem, National Center for Advancing Translational Sciences (NCATS)
# HepG2 viability: qHTS for Inhibitors of TGF-b: Cytotox Counterscreen. Potency, µM (top dose mostly 46.1 µM), for inactives: at the highest dose activity change, negative = cytotoxicity, actives largely listed as cytotoxic. actives 0.76% (n = 410,000). HepG2 CAGA-GFP viability, ATP luminescence, 18 h; also: potency is read from the fitted curve at half-maximal effect
#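 CellTiter-Glo luminescence gave cytotoxicity after 18 hours at 37 degrees C. The cells were HepG2 CAGA-GFP in 1% FBS DMEM, stimulated with 500 pg/mL TGF-beta after compound addition. %Activity was normalised to no-cell wells (complete cell-killing) and DMSO (no toxicity), and curves were fitted and classified.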
# TDP1 cell noCPT: qHTS for Inhibitors of human tyrosyl-DNA phosphodiesterase 1 (TDP1): qHTS in cells in absence of CPT; DT40 Tdp1-/- hTDP1 cells, no CPT, ATP luminescence, 48 h; actives 15% (n = 420,000); Potency, µM (titrated, usually from 46.2 µM), inactives show top-dose activity change, negative = growth inhibition, usual class: inhibitors; also: potency is read from the fitted curve at half-maximal effect; % is scaled to controls: 0 for no effect and ±100 for the full control effect; nearly all actives have a fitted effect of over 55% in size
#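 Growth of hTDP1-complemented DT40 Tdp1-knockout cells is measured by ATP luminescence after at least 48 hr compound exposure at 37 °C, with DMSO substituting for the 20 nM CPT used in the parallel screen.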
# DT40 TDP1 CPT: qHTS for Inhibitors of human tyrosyl-DNA phosphodiesterase 1 (TDP1): qHTS in cells in presence of CPT. chicken DT40 Tdp1-/-;hTDP1 cells + 20 nM CPT, ATP luminescence, 48 h. Potency, µM (series often up to 46.2 µM), inactives show at the highest dose activity change, negative = growth inhibition, hits mostly inhibitors. actives 12% (n = 420,000). AID 686979, 2013; also: potency is read from the fitted curve at half-maximal effect; % is scaled to controls: 0 for no effect and ±100 for the full control effect; nearly all actives have a fitted effect of over 55% in size
#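 Chicken DT40 Tdp1-/- cells stably complemented with human TDP1 were seeded at 400 cells/well in medium containing 20 nM camptothecin, exposed to pin-transferred compounds, and grown at 37 °C for at least 48 hr. Viability was read as ATP luminescence.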
# TGFb inhibitor: qHTS for Inhibitors of TGF-b | HepG2 CAGA-GFP TGF-b/SMAD3 reporter, GFP fluorescence, 18 h; TGF-beta stimulated, 500 pg/mL final | Potency, µM (top dose mostly 46.1 µM), without a hit: at the top dose activity, negative = inhibition, actives largely listed as inhibitors | actives 1.2% (n = 410,000) | AID 588855, 2011; also: potency is read from the fitted curve at half-maximal effect; % is scaled to controls: 0 for no effect and ±100 for the full control effect; nearly all actives have a fitted effect of over 65% in size
#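 First, reporter cells (HEPG2 CAGA-GFP) rested 2 h at 37 degrees C. Next, compounds were pinned in and TGF-beta added to 500 pg/mL final. After 18 h, GFP was imaged per cell and summed per well.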
# TDP1 block: qHTS Assay for Inhibitors of Tyrosyl-DNA Phosphodiesterase (TDP1); Tyrosyl-DNA phosphodiesterase 1 (Homo sapiens), Q9NUW8; recombinant TDP1, AlphaScreen DNA substrate cleavage; Potency, µM (top dose mostly 130 µM), without a hit: top-dose activity change, negative = inhibition, hits mostly inhibitors; actives 0.28% (n = 350,000); AID 485290, 2010; also: potency is read from the fitted curve at half-maximal effect; % is scaled to controls: 0 for no effect and ±100 for the full control effect; nearly all actives have a fitted effect of over 40% in size
# Target sequence (Q9NUW8 whole entry, looked up): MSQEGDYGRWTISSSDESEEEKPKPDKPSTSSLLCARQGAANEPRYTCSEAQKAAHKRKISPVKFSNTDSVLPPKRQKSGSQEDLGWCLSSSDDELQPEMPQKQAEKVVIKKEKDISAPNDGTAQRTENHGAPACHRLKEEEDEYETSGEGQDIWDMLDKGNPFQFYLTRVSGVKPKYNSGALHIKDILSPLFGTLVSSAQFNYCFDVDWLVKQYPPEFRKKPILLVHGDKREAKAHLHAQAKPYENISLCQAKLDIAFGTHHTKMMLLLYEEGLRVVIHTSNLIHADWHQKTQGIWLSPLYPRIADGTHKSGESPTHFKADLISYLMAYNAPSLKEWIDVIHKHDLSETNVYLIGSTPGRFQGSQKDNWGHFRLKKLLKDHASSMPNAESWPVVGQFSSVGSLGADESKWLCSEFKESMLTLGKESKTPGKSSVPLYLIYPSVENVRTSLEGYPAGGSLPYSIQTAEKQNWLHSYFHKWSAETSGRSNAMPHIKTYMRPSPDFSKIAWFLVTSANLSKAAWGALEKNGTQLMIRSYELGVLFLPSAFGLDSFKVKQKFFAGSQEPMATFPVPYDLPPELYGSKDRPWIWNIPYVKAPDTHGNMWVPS
#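 Recombinant E. coli-expressed Tdp1 (1 nM) preincubated with compound 15 min at RT, then 5'-biotin/3'-phosphotyrosine-FITC DNA substrate (15 nM) added for 5 min. AlphaScreen beads (10 ug/ml) added, 10 min RT; tyrosine-FITC cleavage read as signal loss.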
# IL-1B inflam inh: qHTS for Inhibitors of Inflammasome Signaling: IL-1-beta AlphaLISA Primary Screen. actives 4.7% (n = 360,000). activity change, % at 57.5 µM. THP-1 LPS/ATP IL-1B secretion, AlphaLISA, 16 h; hits give low values; in the data active = activity change below about -50%; inconclusive = mostly about -30% to -49%; also: % is scaled to controls: 0 for no effect and ±100 for the full control effect
#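 Secreted IL-1B measured by AlphaLISA bead assay after 16 h compound exposure of THP-1 cells; compounds (final up to 57.5 uM) added 1 h before LPS (250 ng/mL) and ATP (1.25 mM) stimulation; lower signal means less secretion.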
# An asterisk follows results filed as active; ? = inconclusive; · = no result shown; [ ] = remark or other dose. The list is not random: actives were taken first. Their share in the collection is about 19%. Unless noted, calls follow the shape of the dose curve; as a rule, active = well fitted curve in the direction sought with a large enough effect; inconclusive = small, poorly fitted or top-dose-only effect, or another doubt; inactive = no such curve, though single readings can be large; an effect the other way counts as inactive or inconclusive.
SMILES,HepG2 viability,TDP1 cell noCPT,DT40 TDP1 CPT,TGFb inhibitor,TDP1 block,IL-1B inflam inh
CC(CC(=O)Nc1cccnc1)c1ccccc1 (configuration not stated),0%,3%,-1%,3%,1%,-9
C=C1C=CS(=O)(=O)N(C(CC(C)C)C(=O)OC)C1 (configuration not stated),-25%,·,·,-27%,9%,·
O=C(c1ccccc1Cc1ccccc1)N1CCN(S(=O)(=O)c2ccccc2[N+](=O)[O-])CC1,0%,?,?,?,6%,-3
Cc1sc(NC(=O)CN(Cc2ccc(F)cc2)C(=O)C(C)C)c(C(N)=O)c1C,-41%,2.3µM*,3.7µM*,?,1%,?
COc1ccc(C(C(=O)NC(C)(C)C)N(C(=O)CCC(=O)Nc2cc(C)on2)c2cc(C)cc(C)c2)cc1 (configuration not stated),4%,21µM*,?,5%,9%,-2
CC(C)C(=O)N1CCC2(CC1)Oc1ccc(Cl)cc1C(=O)C21CC(c2ccccc2)=NO1 (configuration not stated),-19%,?,?,?,5%,?
COc1ccccc1CNC(=O)c1ccc(-c2ccccc2Cl)o1,-40%,?,?,16µM*,-5%,0
Cc1ccccc1-c1nc(CN2CCC(C(=O)NCc3ccc(F)cc3)CC2)c(C)o1,-32%,21µM*,16µM*,-27%,2%,·
CC(=O)c1ccc(NC(=S)N2c3ccccc3CC2C)cc1 (configuration not stated),-22%,-6%,-27%,?,2%,7
CCN(CC)CCNC(=O)C(=O)NCC(c1cccnc1)N1CCN(c2ccccc2)CC1 (configuration not stated),1%,-26%,-13%,7%,8%,·
COc1cccc(C(C(=O)NCC2CCCO2)N(C(=O)Cn2nnc3ccccc32)c2ccc(NC(C)=O)cc2)c1OC (configuration not stated),2%,6%,5%,11%,-4%,24
CC(C(=O)Nc1ccccc1)c1ccc(-c2ccccc2)c(F)c1 (configuration not stated),-8%,23µM*,18µM*,?,0%,?
Cc1ccc(S(=O)(=O)n2c3ccccc3c3nnc(C(=O)c4ccccc4)nc32)cc1,·,·,·,·,13%[21 µM],·
CCCCN(C(=O)CSc1ncn[nH]1)c1c(N)n(Cc2ccccc2)c(=O)[nH]c1=O,-19%,20%,-17%,-4%,0%[56.1 µM],6
COc1ccc(CCNC(=O)COc2ccc(N(C)S(=O)(=O)c3ccc(C)cc3)cc2)cc1,-29%,?,?,?,5%,-8
Cc1cccn2c(=O)c3cc(C(=O)NCCc4ccc(S(N)(=O)=O)cc4)n(C)c3nc12,-11%,?,?,0%,-13%,·
CSc1nc2[nH]c3c(c2c2ncnn12)CCCC3,-37%,?,15µM*,-25%,5%,-13
O=C(NCc1cccs1)c1nn(-c2ccccc2)nc1CO,-25%,?,-26%,0%,5%,·
COC(=O)c1c(NC(=O)c2nc3ccccc3s2)sc2c1CCN(C(C)=O)C2,-15%,6.5µM*,7.3µM*,6%,1%,?
Cc1ccccc1NC(=O)c1c(C)oc2ccc(O)c(CN3CCN(C)CC3)c12,-3%,?,16µM*,-6%,-7%,·
Cc1cc(=O)n2nc(N3CCC(C(=O)Nc4ccc(C(C)C)cc4)CC3)sc2n1,-1%,?,?,?,8%,·
CCCCN(CC)Cc1ccc(CNC(=O)Nc2ccccc2)o1,-20%,10µM*,18µM*,17%,2%,-10
COc1ccc(NC(=O)C2(C)Cc3c(-c4ccc5c(c4)OCO5)ccnc3O2)cc1 (configuration not stated),-17%,2.9µM*,4.1µM*,?,·,37
Cc1nnc(N2CCN(C(=O)NC(C)C)CC2)c2nn(-c3ccccc3)c(C)c12,5%,-1%,-3%,3%,8%,·
COc1ccc(S(=O)(=O)N(CC(=O)Nc2ccc(S(=O)(=O)N3CCOCC3)cc2)Cc2ccc(F)cc2)cc1,0%,15µM*,21µM*,-6%,6%,-21
SMILES,HepG2 viability,TDP1 cell noCPT,DT40 TDP1 CPT,TGFb inhibitor,TDP1 block,IL-1B inflam inh
COc1ccccc1OC(C)C(=O)Nc1cccc(-c2nc3ccccc3s2)c1 (configuration not stated),-8%,12µM*,21µM*,-9%,-2%,·
CCOC(=O)N1CCN(C(=O)C2CCN(C(=O)c3ccccc3C)CC2)CC1,-96%,1µM*,0.92µM*,?,·,-103*
COc1ccc(C(C(=O)NC(C)(C)C)N(Cc2ccc(C)cc2)C(=O)CCC(=O)Nc2cc(C)on2)cc1 (configuration not stated),5%,?,-39%,-12%,8%,0
O=c1c2c(nc3c(-c4cccc(Br)c4)c[nH]n13)CCCC2,-6%,-103%,16µM*,25%,2%,-15
O=C(Nc1cc(Cl)ccc1Cl)c1cc(S(=O)(=O)N2CCCc3ccccc32)ccc1F,-8%,?,23µM*,2%,5%,·
CC1=Nc2cc(C(=O)NCCN3CCOCC3)ccc2Sc2c(C)ccc(C)c21,-62%,13µM*,16µM*,16µM*,2%,3
Cc1nc(NC(=O)CC(C)C)sc1-c1csc(Nc2ccc(Cl)cc2)n1,-18%,15µM*,?,-1%,6%,-2
Cc1c(C(=O)c2ccc(Cl)c(Cl)c2)cnc2cc3c(cc12)OCO3,-7%,?,?,-10%,2%,-22
CC1(C(=O)Nc2cccc(OC(F)(F)F)c2)Cc2c(-c3cccc(C(N)=O)c3)ccnc2O1 (configuration not stated),-36%,21µM*,?,-19%,·,17
CC(=O)c1ccccc1-c1ccc2c(c1)CC(CNC(=O)Cc1c[nH]c3ccccc13)O2 (configuration not stated),·,-10%,13%[9.04 µM],·,·,·
CCN1CCN(C(=O)c2ccc3c(c2)N(Cc2ccc(F)cc2)C(=O)c2ccccc2S3(=O)=O)CC1,-9%,?,?,·,1%,·
CCn1c(=O)n(CC)c2cc(N3CCCC3)c(NC(=O)c3c(F)cccc3F)cc21,-25%,12µM*,?,-8%,6%,20
CCCCCCc1cc2cc(S(=O)(=O)c3ccc(F)c(Cl)c3)c(=O)oc2cc1O,-47%,7.3µM*,5.8µM*,-47%,-5%,-51*
Cc1ccc(CC#N)c(-c2c(CC#N)ccc(C)c2C)c1C,4%,23µM*,?,-3%,·,21
COc1ccc(/C=C\c2onc(C)c2S(=O)(=O)N2CCC(C(=O)Nc3cccc(OC)c3)CC2)cc1,-30%,16µM*,15µM*,?,-5%,·
CCCN(CCC)S(=O)(=O)c1ccc2c(c1)N(CC(=O)NCc1ccc(F)cc1Cl)C(=O)CS2,-27%,?,?,?,9%,·
